# The list is not random: actives were taken first. Their share in the collection is about 9.9%.
# MCF10A rereplic = induces DNA re-replication in MCF 10a normal breast cells; Potency, µM (doses to about 46.1 µM), for inactives: at the highest dose activity, positive = re-replication, hits mostly activators; 2.9% of 350,000 active; MCF 10A DNA re-replication, Hoechst nuclear intensity, 48 h; also: potency is read from the fitted curve at half-maximal effect; % of control where 0% means no effect; nearly all actives have a fitted effect of over 50% in size
# SW480 rereplic = inducers of DNA re-replication in SW480 colon cancer cells. SW480 DNA re-replication, Hoechst DNA content imaging, 48 h. Potency, µM (doses to about 46.1 µM), for inactives: top-dose re-replication activation, actives largely listed as activators. 1.8% of 340,000 active; also: potency is read from the fitted curve at half-maximal effect; % of control where 0% means no effect; nearly all actives have a fitted effect of over 55% in size
#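 Quantitative HTS format with DMSO vehicle controls; 48 hr drug incubation at 37 C, then 40 min Hoechst staining and scanning imager measurement at 405 nm excitation.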
# KB-3-1 tox = KB-3-1 parental cell cytotoxicity; Potency, µM (top dose mostly 46.1 µM), hits mostly cytotoxic; KB-3-1 viability, CellTiter-Glo ATP luminescence, 72 h; 1.4% of 400,000 active; AID 1347075; also: potency is read from the fitted curve at half-maximal effect; % is scaled to controls: 0 for no effect and ±100 for the full control effect; nearly all actives have a fitted effect of over 60% in size
#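 Multi-concentration cytotoxicity screen in KB-3-1 cells grown in DMEM lacking phenol red with 10% FBS. After 72 h at 37 °C with compound, ATP-dependent luminescence was recorded.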
# IL1B secr inh = inflammasome signaling inhibition, IL-1 beta readout; THP-1 LPS/ATP IL-1B secretion, AlphaLISA, 16 h; stronger effect = lower value; activity change, % at 57.5 µM; 4.7% of 360,000 active; AID 743279; in the data active = activity change below about -50%; inconclusive = mostly about -30% to -49%; also: % is scaled to controls: 0 for no effect and ±100 for the full control effect
#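 Secreted IL-1B measured by AlphaLISA bead assay after 16 h compound exposure of THP-1 cells; compounds (final up to 57.5 uM) added 1 h before LPS (250 ng/mL) and ATP (1.25 mM) stimulation; lower signal means less secretion.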
# KB-V1 MDR tox = kills drug-selected multidrug resistant KB-V1 cells; AID 1347076; KB-V1 MDR cells viability, CellTiter-Glo, 72 h; Potency, µM (highest dose often 46.1 µM), hits mostly cytotoxic; 3.4% of 400,000 active; also: potency is read from the fitted curve at half-maximal effect; % is scaled to controls: 0 for no effect and ±100 for the full control effect; nearly all actives have a fitted effect of over 60% in size
#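 Following 72 h at 37 degrees C with compound, KB-V1 cell viability was read by CellTiter-Glo luminescence, medium being phenol-red-free DMEM plus 10% FBS; concentration-response parameters came from normalized, curve-fitted qHTS data.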
# * hit, by the source's call; i = inactive; ? = inconclusive; · = no result given; ! = a repeat was not active; [ ] = dose if it differs, or a comment. Unless noted, calls follow the shape of the dose curve; as a rule, active = well fitted curve in the direction sought with a large enough effect; inconclusive = small, poorly fitted or top-dose-only effect, or another doubt; inactive = no such curve, though single readings can be large; an effect the other way counts as inactive or inconclusive.
SMILES,MCF10A rereplic,SW480 rereplic,KB-3-1 tox,IL1B secr inh,KB-V1 MDR tox
Cc1ccc(C(C(=O)NC2CCCCC2)N(CCCN2CCOCC2)C(=O)c2snc(C(N)=O)c2N)cc1 (stereo unspecified),7%,-5%,i,4,?
COc1cc(-c2noc(C)c2/C=C/c2ccc(N)cc2)cc(OC)c1OC,?,?,0.26µM*!,97,0.58µM*!
CN(C)c1ccc(/C=C(\C#N)c2ccccc2)cc1,3.7µM*,3.7µM*,?,14,?
C=CCNc1ncnc2c1[nH]c1ccc(C)cc12,?,14%,?,-101*,?
COc1nc(OC)nc(N2CCCCCC2)n1,21µM*,-2%,i,26,i
CCO[C@@H]1OC(C(=O)N2CCCCCCC2)=C[C@H](c2cn(C(C)=O)c3ccccc23)[C@H]1CCCO,?,20%[9.22 µM],i,-53*,i
O=C(O)c1cccc(Nc2nc(-c3ccc([N+](=O)[O-])cc3)nc3ccccc23)c1,10%,-15%,i,34,i
O=C(CC[C@H]1O[C@@H](n2ccc(=O)[nH]c2=O)[C@H](O)[C@@H]1O)NCC1CCCO1 (stereo partly specified),·,·,i,11,i
Cc1ccc(N(CC(=O)N2CCN(c3cc(Cl)ccc3C)CC2)S(=O)(=O)c2c(C)noc2C)cc1,·,·,?,·,i
COc1ccc(Cc2nnc(NC(=O)CS(=O)(=O)c3ccccc3)s2)cc1OC,1%,76%,i,30,i
CN(C)c1ccc(C2C=Cc3ccccc32)c2ccccc12 (stereo unspecified),·,·,i,·,i
O=C1NC(c2cccc([N+](=O)[O-])c2)Oc2ccccc21 (stereo unspecified),1%,-10%,i,-2,i
O=c1[nH]c2cc3c(cc2cc1C(c1nnnn1C1CCCC1)N1CCSCC1)OCCO3 (stereo unspecified),8%,2%,?,-16,10µM*
C=C(C)C1(O)OC(=O)C=C1OC (stereo unspecified),?,?,i,-76*,?
Cc1ccc(S(=O)(=O)N2CCCCC2)cc1C(=O)Nc1ccc(S(=O)(=O)Nc2ncccn2)cc1,0%,0%,i,12,i
CCOc1cc(C)c(S(=O)(=O)Nc2ccc(Cl)cn2)cc1C,23µM*,16%,i,-2,?
O=C(O)CNS(=O)(=O)c1ccc(C2CCCCC2)cc1,-5%,-128%,i,0,i
CC(C)OCCCNC(=O)c1ccncc1,29%,-7%,i,0,i
O=C1C(Cl)=C(N2CCN(c3ccccc3[N+](=O)[O-])CC2)C(=O)c2ccccc21,?,16µM*,?,-104*,?
COc1cc(-c2noc(C3CCCN(C(=O)c4ccccc4)C3)n2)cc(OC)c1OC (stereo unspecified),?,-5%,i,-30,i
C/C(=N\NC(=O)Cc1cccn1C)c1ccc2ccccc2c1,17%,2%,i,-61*,i
C[C@H](NC(=O)c1nc[nH]c1C(=O)NCc1ccc(CNC(=O)OC(C)(C)C)cc1)c1ccccc1,15µM*,4%,?,-22,?
COc1ccc(C2C3=C(CC(C)(C)CC3=O)Nc3cc4c(cc32)OCO4)cc1 (stereo unspecified),4%,-7%,i,-60*,i
COc1cccc(C(=O)N/N=C/c2ccc(OC)c(COc3ccccc3C(N)=O)c2)c1,?,16µM*,i,0,i
O=C(CN1CCN(Cc2ccccc2Cl)C1=O)NCCCN1CCOCC1,6%,22%,i,0,i
SMILES,MCF10A rereplic,SW480 rereplic,KB-3-1 tox,IL1B secr inh,KB-V1 MDR tox
COc1cccc(CCN2CCC(CNS(=O)(=O)c3cc(-c4cc(C)no4)ccc3C)CC2)c1,16%,?,i,-62*,?
NC(=O)C1CCCNC1 (stereo unspecified),-5%,-5%,i,-57*,i
O=C(CCCn1c(=S)[nH]c2cc3c(cc2c1=O)OCO3)N1CCN(c2ccccc2F)CC1,22%,?,i,9,16µM*
NC(=O)c1ccc[n+]([C@H]2O[C@@H](COP(=O)([O-])OP(=O)(O)OC[C@H]3O[C@@H](n4cnc5c(N)ncnc54)[C@H](O)[C@@H]3O)[C@H](O)[C@@H]2O)c1,11%,2%,i,48,i
Cc1cc(C)c2c(c1)/C(=N/NC(=O)c1ccc(O)cc1)CCC2,12%,-4%,i,?,i
Cc1ccc(-c2nn(CC(=O)NCc3cc(-c4nn(C)c(=O)c5ccccc45)ccc3C)c(=O)c3ccccc23)cc1,9.2µM*,6.5µM*,23µM*,38,7.3µM*
NC(=S)NN=C1c2cc(Cl)ccc2-c2c1cc(Cl)cc2[N+](=O)[O-],20%,?,6.5µM*,19,15µM*
Cc1cc(C)nc(NC(=O)c2c(-c3ccccc3Cl)noc2C)c1,?,?,i,0,7.3µM*
C[C@H]1CN([C@@H](C)CO)C(=O)CCCn2nncc2CO[C@H]1CN(C)S(=O)(=O)c1ccccc1,·,·,i,5,i
CCC(C)(C)C1CCC2(CC1)NC(=O)N(CC(=O)NCCc1ccc(OC)c(OC)c1)C2=O (stereo unspecified),2%,-2%,?,-27,16µM*
C=CCNC(=S)N/N=C(\C)c1cc(OC)c(OC)c(OC)c1,-8%,-13%,i,0,15µM*
Cc1ccc(N2CCN(C(=O)CCS(=O)(=O)c3cc4c(cc3Cl)NC(=O)CO4)CC2)c(C)c1,·,·,i,·,i
CC(=O)c1cccc(NC(=O)Nc2cnn(Cc3ccc(Cl)cc3Cl)c2)c1,?,-2%,?,?,18µM*
Cc1ccc(C(C2=C(O)CC(C)(C)CC2=O)C2C(=O)CC(C)(C)CC2=O)s1 (stereo unspecified),23µM*,?,i,-17,i
CC(C)c1onc(C(=O)N2CCN(c3ccc(F)cc3)CC2)c1[N+](=O)[O-],0%,21µM*,i,-6,i
Cc1ncoc1C(=O)NC1CCCc2c1cnn2-c1ccc(C(C)(C)C)cc1 (stereo unspecified),3%,13%,18µM*,-10,i
COc1ccc(S(=O)(=O)N2CCOCC2)cc1NC(=O)COC(=O)CCOc1ccc(C)cc1,-1%,0%,i,4,i
COc1cc(-c2noc(C)c2C(=O)NCCO)cc(OC)c1OC,2%,-6%,i,-2,i
O=C(Nc1ccc2nc(-c3ccccc3)[nH]c2c1)c1cccs1,4%,8%,i,-65*,i
COc1ccc(N(CC(=O)Nc2cccc(Cl)c2)S(=O)(=O)c2c(C)[nH]c(=O)[nH]c2=O)cc1,·,·,i,·,i
Cc1ccc(-c2cc(-c3coc4ccc(Cl)cc4c3=O)c3c(n2)-c2ccccc2OC3)cc1,·,·,i,·,i
COc1cc2cc(C(c3nnnn3C3CCCCC3)N(C)C3CCCCC3)c(=O)[nH]c2cc1OC (stereo unspecified),2%,14%,21µM*,?,23µM*
Cc1ccc(C)c(NC(=O)CC2NCCNC2=O)c1 (stereo unspecified),·,·,?,·,i
CCCCCCCCN1CC(Cc2cc3ccccc3c3ccccc23)N(c2ccccc2)c2ccccc2C1=O (stereo unspecified),·,·,?,0,i

# Source: PubChem (National Center for Advancing Translational Sciences (NCATS))
